# Compounds with a hit are over-represented: about 21% of the library has one in this group of screens.
# Pf growth 48h = inhibits P. falciparum growth in the first generation, 48 h | P. falciparum luciferase growth in erythrocytes, 48 h | AID 504832 | Potency, µM (doses to about 28.7 µM), inactives show at the highest dose activity change, negative = inhibition, actives largely listed as inhibitors | 310,000 compounds, 5.9% hits; also: potency is read from the fitted curve at half-maximal effect; % is scaled to controls: 0 for no effect and ±100 for the full control effect
#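 In quantitative HTS format, infected erythrocytes bearing luciferase-reporter parasites were treated for a single generation at 37 C. Luminescence after adding detection reagent served as the growth measure.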
# Pf growth 96h = inhibits malaria parasite growth, 96 h; P. falciparum luciferase reporter growth, 96 h; Potency, µM (top dose mostly 28.7 µM), without a hit: at the highest dose activity change, negative = inhibition, actives largely listed as inhibitors; 320,000 compounds, 6.9% hits; AID 504834; also: potency is read from the fitted curve at half-maximal effect; % is scaled to controls: 0 for no effect and ±100 for the full control effect
#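 Two parasite generations (96 h, 37 C, 5% CO2) of compound exposure in infected erythrocytes (0.05% parasitemia, 2% hematocrit). Luciferase-reporter P. falciparum; decreased luminescence indicates inhibited growth, aimed at apicoplast-acting delayed death.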
# Cycloheximide cs = counter-screen hit for Shiga toxin inhibitors, cycloheximide; cell reporter, cycloheximide protein synthesis inhibition counterscreen; max response, %; 300,000 compounds, 12% hits; in the data active = max response mostly above about 13%, no sharp cut-off; inactive = mostly below about 14%; also: read at 38.3 µM for the half of the compounds with a filed dose; 0% is about no effect
# NS1 function inh = influenza NS1 inhibition; Potency, µM (top dose mostly 46.1 µM), inactives show at the top dose activity, positive = more growth; 270,000 compounds, 0.4% hits; AID 2326; calls by dose curve; also: potency is read from the fitted curve at half-maximal effect; actives are rising curves; nearly all actives have a fitted effect of over 50% in size
#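 Growth recovery, yeast-based: influenza A NS1 expressed in S. cerevisiae causes slow growth, and suppressors are detected by OD600. The parent strain without NS1 is used as positive control.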
# FBPA Giardia inh = inhibitors of Giardia lamblia fructose-1,6-bisphosphate aldolase | 290,000 compounds, 0.71% hits | AID 2451 | Potency, µM (top dose mostly 59.6 µM), for inactives: top-dose activity, negative = inhibition, actives largely listed as inhibitors | A8B2U2 | purified Giardia FBPA; also: potency is read from the fitted curve at half-maximal effect; % is scaled to controls: 0 for no effect and ±100 for the full control effect; nearly all actives have a fitted effect of over 55% in size
# Target sequence (A8B2U2 whole entry, looked up): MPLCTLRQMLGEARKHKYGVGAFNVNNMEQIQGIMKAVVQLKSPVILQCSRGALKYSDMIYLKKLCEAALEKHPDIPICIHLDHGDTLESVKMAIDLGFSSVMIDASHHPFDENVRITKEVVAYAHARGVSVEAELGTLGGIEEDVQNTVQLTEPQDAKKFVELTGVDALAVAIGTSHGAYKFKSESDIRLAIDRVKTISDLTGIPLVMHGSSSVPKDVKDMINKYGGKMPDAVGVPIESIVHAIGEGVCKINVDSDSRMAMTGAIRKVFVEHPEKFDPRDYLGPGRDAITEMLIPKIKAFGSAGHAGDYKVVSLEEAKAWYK
#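 Giardia FBPA (40 nM reagent) was preincubated 10 min at RT with compound (up to 57.5 uM final), then substrate plus GAPDH/TPI/NAD/arsenate coupling system with diaphorase/resazurin was added; resorufin fluorescence (525/598 nm) was read after 20 min.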
# Shiga toxin inh = blocks Shiga toxin action in Vero cells; Vero cells, Shiga toxin protein synthesis inhibition reporter; inhibition, % at 38.7 µM; 290,000 compounds, 9.2% hits; in the data active = inhibition mostly above about 28%, no sharp cut-off; inactive = mostly below about 43%; also: 0% is about no effect
# * = called active by the depositor; ? = inconclusive; . = no result given; + = active, no number; [ ] = another dose, or the depositor's remark. Unless noted, calls follow the shape of the dose curve; as a rule, active = well fitted curve in the direction sought with a large enough effect; inconclusive = small, poorly fitted or top-dose-only effect, or another doubt; inactive = no such curve, though single readings can be large; an effect the other way counts as inactive or inconclusive.
SMILES,Pf growth 48h,Pf growth 96h,Cycloheximide cs,NS1 function inh,FBPA Giardia inh,Shiga toxin inh
Cc1cc(=O)oc2cc(OCC(=O)N3CCCC3)c(Cl)cc12,-28.7%,-25.3%,.,.,.,.
Oc1ccc(/C(Cc2ccccn2)=N\Nc2ccccc2)c(O)c1,9.5%,6.8%,-1.4,.,?,-4.9
CCOc1ccc(N(CC(=O)NCCOc2ccc(C)cc2)S(=O)(=O)c2ccccc2)cc1,10.4µM*,?,-2.8,16.2%,3.8%,-2.6
Cc1ccccc1NC(=O)NC1CCCc2ccccc21 (stereo not drawn),?,?,5.1,11.3%,15.6%,-2.3
COCCn1c(C)cc(/C=N/NC(=O)c2cccnc2)c1C,48.8%,69.3%,22.4*,7.9%,1.8%,68.8*
COC(=O)C1=CN(C(C)C)C=C(C(=O)OC)C1c1cc2c(cc1Br)OCO2,?,3.7µM*,-6.2,-2.6%,-10.1%,-15.7
Clc1ccccc1CONc1ncnc2nonc12,209.7%,141.8%,30.6*,-18.9%,-1.0%,+
COC(=O)CSc1nc(-c2ccccc2)cc(-c2ccco2)c1C#N,52.0%,?,41.0*,4.0%,-27.4%,83.3*
O=C(c1ccco1)N1CCN(C(=O)c2ccc(COc3ccc4c(c3)CCC4)o2)CC1,?,?,0.6,-44.6%,.,-3.5
O=C(COC(=O)c1ccc(O)cc1)NC1CCCC1,45.4%,54.0%,19.4,1.5%,8.3%,16.3
CC(=O)c1sc(NC(=O)CN2C(=O)C3CCCCC3C2=O)nc1-c1ccccc1 (stereo not drawn),2.2%,14.7%,.,.,.,.
NC(=S)SCCC(=O)O,.,.,.,1.8%,.,.
Cc1ccc(O)c(N=NC2=C(O)CC(C)(C)CC2=O)c1,?,?,55.7*,-21.5%,-28.9%,56.0*
CC(C)C(C)NC(=O)Cn1cnc2c(oc3ccccc32)c1=O (stereo not drawn),25.4%,39.7%,16.9*,-13.7%,17.6%,37.6
O=C(NC1CCCC1)c1ccc(COc2ccccc2Br)o1,0.0%,?,16.0,-91.6%,.,11.1
COc1ccc(C2=Nn3c(nnc3-c3ccc(OC)c(OC)c3)SC2)cc1OC,.,.,5.2,.,1.0%,-5.2
CCCCNC(=O)c1cc2cc(OC)ccc2[nH]1,28.9%,25.2%,13.8*,2.9%,-1.7%,22.7
CCN(CC)S(=O)(=O)c1cccc(N=NC2=C(O)CCCC2=O)c1,?,?,-2.5,7.1%,-28.0%,-14.1
CCN(CC)CCC(c1ccc2c(c1)OCO2)c1c(OC)cc(OC)c2c(C)cc(=O)oc12 (stereo not drawn),.,.,9.3,.,0.5%,-12.6
COc1ccccc1N(CC(=O)NCCN1CCOCC1)S(=O)(=O)c1ccccc1,30.6%,-27.2%,-2.6,4.7%,-1.8%,8.2
CC1(C)CC(=O)C(N=Nc2cc3c(cc2[N+](=O)[O-])OCCO3)=C(O)C1,40.7%,16.0%,0.4,.,7.0%,0.6
COc1ccc(N(C)C(=O)C2CCCN2S(=O)(=O)c2cccc3nsnc23)c(OC)c1 (stereo not drawn),-0.7%,-23.6%,-2.3,1.6%,.,-6.0
CCN(C(=O)c1ccc2c(Cl)c3c(nc2c1)CCC3)c1ccc(C)c(C)c1,?,10.4µM*,-2.9,?,-1.0%,-12.5
O=C1c2ccccc2CN1CCSC(=S)N1CCOCC1,?,69.0%,73.9*,-8.3%,5.7%,80.8*
COc1ccccc1CCC(=O)N1CCN(S(=O)(=O)c2cc(C(F)(F)F)ccc2Cl)CC1,?,3.7µM*,.,.,.,.
SMILES,Pf growth 48h,Pf growth 96h,Cycloheximide cs,NS1 function inh,FBPA Giardia inh,Shiga toxin inh
NC(=O)c1cc2ccccc2oc1=NCc1ccccc1,1.4%,41.4%,16.6,-47.8%,0.2%,43.8
CCN(CC)c1ccc(/C=N/NC(=O)c2ccc3nc[nH]c3c2)cc1,?,-19.7%,-2.3,1.2%,-0.5%,11.0
COc1ccc(OCc2cc(C(=O)N3CCCCCCC3)no2)c(Cl)c1,?,21.8%,40.2*,-18.2%,.,60.9*
CCN1C(=O)/C(=C\c2cn(-c3ccccc3)nc2-c2cccnc2)SC1=S,11.7µM*,?,-3.1,0.8%,2.8%,-0.8
Cc1ccn2c(=O)nc(SCC(=O)N3N=C(c4cccs4)CC3c3ccc(F)cc3)nc2c1 (stereo not drawn),?,4.65µM*,.,.,.,.
COc1ccc(-c2csc(N3CCN(C(=O)c4ccco4)CC3)n2)cc1,.,-7.1%,4.2,?,-5.7%,33.4
O=C(NCc1ccc2c(c1)OCO2)c1cccc(Cl)c1,29.2%,.,6.9,-1.6%,0.1%,-2.3
COc1cc(/C=C2\SC(N)=NC2=O)ccc1OCC(=O)Nc1ccccc1C,5.86µM*,5.22µM*,.,.,.,.
Cc1sc2ncnc(N3CCC(C(=O)Nc4ccc(Cl)cc4Cl)CC3)c2c1C,10.4µM*,?,.,.,.,.
COc1cc2c(cc1OC)C(C(C(=O)N(CCc1ccc(OC)c(OC)c1OC)CCc1ccc(OC)c(OC)c1OC)c1ccccc1)=NCC2 (stereo not drawn),1.35µM*,1.51µM*,11.0,.,?,18.3
COCC(O)CNc1ccccc1 (stereo not drawn),32.3%,13.1µM*,-2.6,-3.3%,-15.7%,15.6
CC(C)(C)Nc1nc2ccc([N+](=O)[O-])cc2o1,29.5%,28.5%,18.7*,-4.6%,-2.3%,34.8
COc1ccc(NS(=O)(=O)c2ccc3c(c2)NC(=O)CCS3)cc1Cl,-26.4%,5.86µM*,-1.6,?,.,11.7
CCOC(=O)c1c(C)[nH]c(C(=O)OCC(=O)Nc2ccc(OCC)cc2)c1C,37.0%,.,5.7,4.7%,13.4%,7.5
COc1ccc2[nH]c3c(N4CCc5ccccc5C4)ncnc3c2c1,?,?,28.4*,-6.1%,-3.3%,13.5
CCS(=O)(=O)N1CCC(NC(=O)C(Cc2cc(OC)ccc2OC)NC(C)=O)CC1 (stereo not drawn),5.5%,?,-1.8,15.2%,-2.3%,-3.2
CCOC(=O)C1=C(C)NC(=O)NC1c1ccc(OCC(=O)OC)c(OC)c1 (stereo not drawn),?,68.4%,-2.1,1.7%,-7.4%,13.4
Cc1cc(-c2nnc(CCC(=O)NCc3cc(F)cc(C(F)(F)F)c3)o2)no1,-10.4%,-23.3%,25.0*,11.0%,.,31.7
CCC(=Nc1ccccc1O)C1=C(O)CC(c2ccccc2)CC1=O (stereo not drawn),?,?,10.8*,-84.0%,-23.2%,34.0
CCCN1CCC(=O)N(CCN=[N+]=[N-])CC1,18.6%,-7.2%,-2.5,10.5%,1.0%,-5.2
O=C(NC1=NCCS1)c1cc(Cl)ccc1Cl,5.4%,2.5%,4.5,-8.1%,-10.3%,-3.1

# Screening results: PubChem BioAssay, National Center for Advancing Translational Sciences (NCATS)
